Results published in PubChem BioAssay (NCI).
This is part of a sample that, as a whole, favours compounds with a hit. Of some 79,000 tested, about 15% had one in any assay. A number with no mark means an inactive call. Active and inactive are the calls of the source. No stated cut-off is given here; in the data, active means growth inhibition above about 70%; inactive means the rest.

Experiment: NCI Yeast Anticancer Drug Screen. Data for the cln2 rad14 strain (AID 165);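 further: 0% = growth equal to vehicle treated cultures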
Settings: S. cerevisiae cln2 rad14 strain, at 50.0 µM, hits give high values
Procedure, shortened: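 Each compound was tested on cln2 rad14 yeast. Inhibition of growth was calculated against vehicle-exposed controls.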
`Nc1cc2[nH]c(=O)c3cc([N+](=O)[O-])ccc3c2cc1Cl` showed a growth inhibition of 4.8%. Compound `Cc1cccc(NC(=O)CC(=O)N2N=C(N3c4ccccc4Sc4ccccc43)CC2c2ccccc2)c1` (stereo not given) has a growth inhibition of -9.55%. Work on `N[C@@H](CO)[C@@H](O)c1ccc([N+](=O)[O-])cc1` yielded a growth inhibition of -38.5%. Work on `CCCCCCCCCCCCCCCCC(C)=O` yielded a growth inhibition of -16.6%. For `COc1cc(C2C(Cl)C(=O)N2n2cnc3ccccc3c2=O)ccc1O` (stereo not given), the growth inhibition was 12.8%. `NNC(=O)N/N=C1\C(=O)N(c2ccc(Cl)c(Cl)c2)C(=O)C(=O)C1c1nc2ccccc2s1` (stereo not given) gave a growth inhibition of 13.3%. With `CCCNC(=O)OCC#CCOC(=O)NCCC` the growth inhibition was -38.5%. `O=C(CC(=O)c1ccc(-c2ccc(C(=O)CC(=O)c3ccccc3)cc2)cc1)c1ccccc1` gave a growth inhibition of -34.4%. Compound `Cc1ccc(C)c(NC(=O)C(=O)C2C(=O)N(c3ccccc3)N=C2N)c1` (stereo not given) has a growth inhibition of 1.9%. Work on `CCc1cccc(NC(=O)c2cc(/C=C/c3ccccc3)[nH]c(=S)n2)c1` yielded a growth inhibition of -1.85%. Work on `CSc1ccccc1N.[Cl][Cu][Cl]` yielded a growth inhibition of 14.8%. In the case of `BrC1=C(c2ccccc2)C2CCCCC2C1(Br)c1ccccc1` (stereo not given), the growth inhibition was 96.9% (active). Work on `O=C1NC(=O)C2(CCC(O)C2)c2cc[n+]([O-])cc21` (stereo not given) yielded a growth inhibition of 8.25%. Compound `COC(=O)C(=O)c1c(C(=O)OC)nc2nnc(N)n2c1C1CC1` has a growth inhibition of -17.9%. In the case of `CCOC(=O)C(=[N+]=[N-])C(=O)c1cc2ccccc2oc1=O`, the growth inhibition was -0.55%. In the case of `CSc1c(C#N)c2c(Cl)ncnc2n1C(C)=O`, the growth inhibition was -71.5%. Compound `COC(=O)C(O)C(O)C(O)C(O)C(O)CO` (stereo not given) has a growth inhibition of -45.4%. In the case of `C=CCNC(=S)N(Cc1ccccc1)Cc1ccccc1`, the growth inhibition was 82.9% (active). With `C[C@@]1(NC(=O)Cc2ccccc2)C(=O)N2CCS[C@@]21c1ccccc1` the growth inhibition was -3.2%. `N#CC1(C#N)CC1c1ccccc1` (stereo not given) gave a growth inhibition of -6.1%. Work on `CCCCS(=O)(=O)N1CCCC1` yielded a growth inhibition of -28.2%. Compound `CCN(CC)CCNc1nc(N)c(C#N)c(C#N)c1C#N` has a growth inhibition of 9%. `CC(C)NC(=O)CCC(=O)O` gave a growth inhibition of -5.65%. `O=C1C(=Cc2ccc([N+](=O)[O-])cc2)C(=O)c2ccccc21` showed a growth inhibition of 24.1%. `O=C1C2Nc3ccccc3N=C2OC1c1cccc([N+](=O)[O-])c1` (stereo not given) gave a growth inhibition of 16.9%. For `N#Cc1sc2c(c1OC(=O)c1ccc(C(F)(F)F)cc1)c(=O)n(-c1ccccc1)c(=S)n2-c1ccccc1`, the growth inhibition was 0.8%. In the case of `O=[N+]([O-])c1ccc(C2=NOC3COC4C=CC=CC4OCC23)cc1` (stereo not given), the growth inhibition was -2.55%. For `CCCCCCCCCCCCCC(=O)OCC(CCS(=O)(=O)O[C@H]1CC[C@@]2(C)C(=CC[C@@H]3C2CC[C@]2(C)C(=O)CCC32)C1)OC(=O)CCCCCCCCCCCCC` (stereo not given in full), the growth inhibition was -26.6%. `O=C(/C(=C\c1ccccc1)c1ccccc1)c1ccccc1` gave a growth inhibition of -75.2%. `CCc1nc(Nc2cccc(Cl)c2)c2cnn(-c3ccccc3)c2n1` showed a growth inhibition of -48.4%. With `C=CCNC(=S)N/C=C(\C#N)c1nc2ccccc2s1` the growth inhibition was 32.4%. In the case of `CC(=O)Oc1ccc2ccccc2c1CS(=O)(=O)O`, the growth inhibition was 4.35%. `O=S(=O)(Nc1cc(C(F)(F)F)ccc1Cl)c1ccc(F)cc1` showed a growth inhibition of 7.5%. With `NC(=O)CNC(=O)[C@@H]1C[C@@H](OCCC(=O)O)CN1C(=O)OCc1ccccc1` the growth inhibition was 4.1%. `O=C(O)CCC(=O)Nc1cc([N+](=O)[O-])ccc1OCc1ccccc1` gave a growth inhibition of -12.4%. Work on `CC1=NN(c2ccccc2)C(N)C1` (stereo not given) yielded a growth inhibition of 11.5%. For `CN(Cc1ccc(Cl)cc1)C(=O)Nc1ccccc1Cl`, the growth inhibition was 7.35%. `O=C(c1ccc(Cl)cc1Cl)N1CCCCC1` showed a growth inhibition of -1.25%. In the case of `c1ccc(CN[C@]23C4C5CC6C7C5C2C7[C@@](NCc2ccccc2)(C64)N3Cc2ccccc2)cc1` (stereo not given in full), the growth inhibition was -37.4%. Work on `CN(C)c1ncnc2nc[nH]c12` yielded a growth inhibition of -14.4%.
